Laboratory results: PubChem BioAssay (NCATS)
Records with an inconclusive call do not appear. Values without a mark were called inactive. Active and inactive are the calls of the source. The call rests on the fitted dose curve; in most records, active means well fitted cell-killing curve with a large enough effect; inconclusive means small, poorly fitted or top-dose-only effect, or effect the other way; inactive means no such curve, though single readings can be large or run the other way.

Assay: Quantitative High-Throughput drug screen in 47 multiple myeloma cell lines against the NCATS MIPE library collection: KMS26_JCRB cell viability assay (AID 1918975); further: nearly all actives have a fitted effect of over 45% in size
Details: KMS26 myeloma cells viability, CellTiter-Glo ATP, 48 h; series mostly up to 45.8 µM; viability (% of DMSO): at the top concentration
Description: PI: Beverly A. Mock Ph.D.
Laboratory of Cancer Biology and Genetics,
Center for Cancer Research, National Cancer Institute,
National Institute of Health, Bethesda, Maryland
Drug resistance and disease progression are common in multiple myeloma (MM) patients, underscoring the need for new therapeutic combinations. […] We hypothesized that effective combinations would reduce MYC expression and enhance p16 activity. […] These preclinical data identify potentially useful drug combinations for evaluation in drug-resistant MM and reveal potential mechanisms of combined drug sensitivity.
Described herein is the primary MIPE qHTS used to cherrypick compounds. Validated compounds were then further tested for potential synergistic activiy.
[1] Peat TJ, Gaikwad SM, Dubois W, Gyabaah-Kessie N, Zhang S, Gorjifard S, Phyo Z, Andres M, Hughitt VK, Simpson RM, Miller MA, Girvin AT, Taylor A, Williams D, D'Antonio N, Zhang Y, Rajagopalan A, Flietner E, Wilson K, Zhang X, Shinn P, Klumpp-Thomas C, McKnight C, Itkin Z, Chen L, Kazandijian D, Zhang J, Michalowski AM, Simmons JK, Keats J, Thomas CJ, Mock BA. Drug combinations identified by high-throughput screening promote cell cycle transition and upregulate Smad pathways in myeloma. Cancer Lett. 2023 Aug 1;568:216284. doi: 10.1016/j.canlet.2023.216284. Epub 2023 Jun 24. PMID: 37356470; PMCID: PMC10408729.
SEQUENCE No. (e.g., 1, 2, 3, etc.); […] (e.g., Cells, Incubation, Reagent, etc.); VALUE and DESCRIPTION.
1; Cells; 5 uL; white, solid bottom 1536-well Greiner assay plate.
2; Compounds; 23 nL; Kalypsis pin tool (Wako USA) equipped with a 1536-well pin head to transfer to the assay plates.
3; Incubation; 48 hours; 37C incubation.
4; Reagent;5uL; CellTiter Glo (Promega).
5; Detector; 425V; Luminescence; Viewlux PerkinElmer.
NOTES (numbers refer to Sequence numbers above)
1. The cell-based screening methods employed in this study were like those previously published. Briefly, the corresponding myeloma cell lines were screened in 1,536-well plates with 500 cells, 5-uL per well for inhibition of cell viability (assessed by measuring ATP levels with CellTiterGlo).
2. NCATS MIPE 4.0 library of approved and investigational drugs were added using the Kalypsis pin tool. Wells treated with DMSO only for 100% viability and media only wells for 0% viability were used as controls.
3. The assay plates were covered and incubated for 48 hours in a 37C, 5% CO2 incubator with controlled humidity.
4. After 48 hours, CellTilter-GloTM luminescent substrate mix (Promega) reagent was added to the assay plate and plates we incubated for 5 min at room temperature.
5. Signal was measured as median relative luminescence units on a ViewLux (PerkinElmer) multiplate reader.
[1] Heske CM, Davis MI, Baumgart JT, Wilson K, Gormally MV, Chen L, Zhang X, Ceribelli M, Duveau DY, Guha R, Ferrer M, Arnaldez FI, Ji J, Tran HL, Zhang Y, Mendoza A, Helman LJ, Thomas CJ. Matrix Screen Identifies Synergistic Combination of PARP Inhibitors and Nicotinamide Phosphoribosyltransferase (NAMPT) Inhibitors in Ewing Sarcoma. Clin Cancer Res. 2017 Dec 1;23(23):7301-7311. doi: 10.1158/1078-0432.CCR-17-1121. Epub 2017 Sep 12. PMID: 28899971; PMCID: PMC6636827.
Potency means the concentration at half of the fitted maximal effect.

SMILES | viability (% of DMSO) | Potency
CCN(CC)CCCC(C)Nc1ccnc2cc(Cl)ccc12 (stereo not given) | 95.5% | 
COc1ccc(-c2ccc3c(N4CCOC[C@H]4C)nc(N4CCOC[C@H]4C)nc3n2)cc1CO |  | 4.69 µM (active)
Nc1nc2c(ncn2COCCO)c(=O)[nH]1 | 154% | 
c1ccc([C@H]2CN3CCSC3=N2)cc1 | 145% | 
COc1ccc(-c2ccc3c(N4CCOCC4)nc(N4C[C@@H](C)O[C@@H](C)C4)nc3n2)cc1CO |  | 2.96 µM (active)
COc1ccccc1[C@H](c1cccc2ccccc12)[C@@](C)(C#N)C(=O)N1CCC(c2cccc(C(F)(F)F)c2)CC1 |  | 7.43 µM (active)
NCCCC(N)(C(=O)O)C(F)F (stereo not given) | 108% | 
CCc1cncnc1N1CCN(Cc2nc3ccc(C(F)(F)F)cc3[nH]2)CC1 |  | 4.18 µM (active)
Cc1ccc(-n2nc(C(C)(C)C)cc2NC(=O)Nc2ccc(OCCN3CCOCC3)c3ccccc23)cc1 |  | 26.4 µM (active)
CN(C)c1ccc(C2Nc3ccc4ccccc4c3C3=C2C(=O)CC(C)(C)C3)cc1Br (stereo not given) |  | 16.6 µM (active)
CNC[C@H](O)c1cccc(O)c1 | 144% | 
Cc1[nH]c(=O)c(C#N)cc1-c1ccc2nccn2c1 | 140% | 
OC(CN1CCC(Cc2ccc(F)cc2)CC1)c1ccc(Cl)cc1 (stereo not given) | 97.1% | 
Oc1ccc(C2CNCCc3c2cc(O)c(O)c3Cl)cc1 (stereo not given) |  | 1.32 µM (active)
CCOc1cc(C=C2C(=O)N(c3ccccc3)N=C2C)cc(Cl)c1OCC(=O)OC |  | 20.9 µM (active)
COc1ccc2c3n(c(=NC(=O)c4cccnc4)nc2c1OC)CCN3 |  | 11.8 µM (active)
COc1ccc(COc2cc3oc(=O)c4cc(C(C)O)ccc4c3cc2OC)cc1 (stereo not given) |  | 11.8 µM (active)
CC(C=CC1=C(C)CCCC1(C)C)=CC=CC(C)=CC(=O)O | 104% | 
COc1nc(-c2ccc3c(c2)OCO3)n(-c2ccc(NC(=O)CSc3ccccc3)cc2)n1 |  | 11.8 µM (active)
CCOc1ccn(-c2ccc(F)cc2)c(=O)c1C(=O)Nc1ccc(Oc2ccnc(N)c2Cl)c(F)c1 | 173% | 

SMILES | viability (% of DMSO) | Potency
CCCCNc1cc(C(=O)O)cc(S(N)(=O)=O)c1Oc1ccccc1 | 122% | 
Cn1c(=O)c(F)c(Nc2ccc(I)cc2F)c2c(=O)n(C[C@@H](O)CO)cnc21 | 134% | 
Cc1cc([C@@H](C)Nc2ccccc2C(=O)O)c2nc(N3CCOCC3)cc(=O)n2c1 |  | 27 µM (active)
Cc1csc(NC(=O)c2sc3nc4c(c(C(F)(F)F)c3c2N)CCC4)n1 | 117% | 
Cc1cnc(Nc2ccc(OCCN3CCCC3)cc2)nc1Nc1cccc(S(=O)(=O)NC(C)(C)C)c1 | 123% | 
CC(C)OC(=O)C1=CN(C(=O)c2ccc(F)c(F)c2)CC(C)(C)c2c1[nH]c1ccccc21 | 98.9% | 
COc1ccc(-c2oc3cc(OC)ccc3c2C(=O)c2ccc(C#N)cc2)cc1 | 110% | 
CCCS(=O)(=O)Nc1ccc(F)c(C(=O)c2c[nH]c3ncc(Cl)cc23)c1F | 129% | 
N[C@@H]1CONC1=O | 125% | 
CCOC(=O)C1=C[C@]2(CC)CCCN3CCc4c(n1c1ccccc41)[C@@H]32 |  | 26.4 µM (active)
Cc1cc2c(C(C)C)c(O)c(O)c(C=O)c2c(O)c1-c1c(C)cc2c(C(C)C)c(O)c(O)c(C=O)c2c1O |  | 14.8 µM (active)
C1COC(NC(C2CC2)C2CC2)=N1 | 115% | 
COc1cc(F)c(F)c(Nc2ccc(I)cc2F)c1NS(=O)(=O)C1(C[C@H](O)CO)CC1 |  | 13.2 µM (active)
COc1c(Cl)cc2c([nH]c3cnccc32)c1NC(=O)c1cccnc1C |  | 13.2 µM (active)
CNC(=O)c1ccc(N2C(=S)N(c3ccc(C#N)c(C(F)(F)F)c3)C(=O)C2(C)C)cc1F | 147% | 
Cc1[nH]c(=O)c(C#N)cc1-c1ccncc1 | 135% | 
O=S(=O)(N=Cc1c(O)ccc2ccccc12)c1cccs1 |  | 16.6 µM (active)
CCOc1ccc(Cc2cc([C@@H]3O[C@H](CO)[C@@H](O)[C@H](O)[C@@H]3O)ccc2Cl)cc1 | 146% | 
O=c1[nH]c(-c2ccc(C(F)(F)F)cc2)nc2c1CSCC2 |  | 3.72 µM (active)
Nc1ncnc2nc(-c3ccc(N4CCOCC4)nc3)cc(-c3cccc(Br)c3)c12 | 101% | 
